Source: PubChem
KCNQ2 block: KCNQ2 (rat) channel inhibition. AID 2156. 1.1% of 310,000 active. CHO-K1 KCNQ2, FluxOR thallium flux, 20 min; stronger effect = lower value. O88943. B-score at 10 µM;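 active = fluorescence ratio B-score at most minus 3 library SDs, with starting brightness B-score within 2 library SDs, cut at about -5.5 in these data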
Target sequence (O88943 whole entry, looked up): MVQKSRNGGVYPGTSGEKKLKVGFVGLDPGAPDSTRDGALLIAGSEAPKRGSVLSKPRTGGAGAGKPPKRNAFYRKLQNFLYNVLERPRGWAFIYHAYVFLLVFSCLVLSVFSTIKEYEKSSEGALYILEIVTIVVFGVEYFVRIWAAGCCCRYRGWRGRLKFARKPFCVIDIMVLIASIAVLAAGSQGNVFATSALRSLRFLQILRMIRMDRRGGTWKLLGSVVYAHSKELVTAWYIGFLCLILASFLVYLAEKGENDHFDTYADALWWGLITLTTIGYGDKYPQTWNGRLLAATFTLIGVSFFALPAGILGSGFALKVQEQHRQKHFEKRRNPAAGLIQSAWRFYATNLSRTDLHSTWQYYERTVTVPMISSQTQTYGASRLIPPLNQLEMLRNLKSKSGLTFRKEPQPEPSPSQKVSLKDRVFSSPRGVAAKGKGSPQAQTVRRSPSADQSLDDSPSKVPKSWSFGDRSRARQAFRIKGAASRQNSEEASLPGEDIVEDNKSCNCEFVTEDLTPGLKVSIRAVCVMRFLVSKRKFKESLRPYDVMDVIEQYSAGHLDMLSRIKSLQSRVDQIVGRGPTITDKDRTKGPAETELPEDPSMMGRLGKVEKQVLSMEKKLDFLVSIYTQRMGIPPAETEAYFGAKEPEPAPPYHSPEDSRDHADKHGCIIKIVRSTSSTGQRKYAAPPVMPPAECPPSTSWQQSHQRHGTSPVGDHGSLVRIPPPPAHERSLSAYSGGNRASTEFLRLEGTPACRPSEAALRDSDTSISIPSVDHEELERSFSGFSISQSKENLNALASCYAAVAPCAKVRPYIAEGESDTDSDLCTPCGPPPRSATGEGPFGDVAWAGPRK
KCNQ2 pot: enhances the rat KCNQ2 potassium channel; CHO-K1 KCNQ2, FluxOR thallium flux fluorescence; stronger effect = higher value; B-score at 10 µM; 0.54% of 310,000 active; AID 2239;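 active = fluorescence ratio B-score at least 3 SD of library B-scores, with initial fluorescence B-score within 3 of them, cut at about 5.3 in these data; same plate scores as AID 2156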;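 note: B-score of peak minus minimum over baseline fluorescence ratio after K+ and Tl+ stimulus; positive B-score means potentiation of KCNQ2 with more thallium influx and brighter signal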
* = called active by the depositor; i = inactive; nt = no result given. Rows were chosen to be rich in hits. Some 1.6% of all compounds tested hit in one or more screens of this group.

SMILES	KCNQ2 block	KCNQ2 pot
Clc1ccc(COc2ccccc2CNCc2cccnc2)cc1	i	0.38
Clc1ccc(CSC2=NCCCN2)cc1Cl	i	2.7
Cc1ccc(NC(=O)c2ccc(C(=O)c3ccccc3)cc2)nc1	i	0.91
O=C(NC(=S)Nc1nc2ccccc2s1)c1cccs1	i	6.8*
COc1cc(CCC(=O)Nc2nccs2)cc(OC)c1OC	i	0.39
CSCc1ccc(C(=O)N2CCCC(Nc3ccc4c(c3)OCCO4)C2)o1 (stereo not given)	i	0.77
COc1ccc(CCC(=O)OCC(=O)Nc2ccccc2)cc1	i	nt
C/C(=N\NC(=O)CNC(=O)C1COc2ccccc2O1)c1ccco1 (stereo not given)	i	0.52
CN(C)CCCNS(=O)(=O)c1ccc(N2CCC(c3ccc(Cl)cc3)=N2)cc1	-5.9*	-5.9
N#Cc1nc(-c2cccc(Cl)c2)oc1N1CCC(C(N)=O)CC1	i	0.22
CN(c1ccccc1)S(=O)(=O)c1cccc(NC(=O)CSc2ncc(C(F)(F)F)cc2Cl)c1	i	9.7*
CC1CCN(CC(=O)Nc2ccc(S(=O)(=O)N3CCCCC3)cc2)CC1	i	0.02
COc1ccccc1-c1cc(C(=O)NC2CCN(C)CC2)c2ccc(Cl)c(C)c2n1	-5.8*	-5.8
O=C(COc1cccc2ccccc12)N1c2ccccc2CCc2ccccc21	-7.2*	-7.2
CCCCCn1nc(C(=O)N(CC(C)C)c2c(N)n(CCCC)c(=O)[nH]c2=O)c2ccccc2c1=O	i	nt
Cc1cccc(-c2nc(CS(=O)CC(=O)N3CCc4ccccc4C3)c(C)o2)c1 (stereo not given)	-7.8*	-7.8
CCOC(=O)c1cc2c(=O)n3ccccc3nc2n(Cc2ccco2)c1=NC(=O)c1ccccc1OCC	i	nt
O=C(NCc1ccccc1)c1ccccc1NC(=O)C1CCCCC1	i	nt
CSC1=C(C#N)C(CC(C)C)C2=C(CCCC2=O)N1 (stereo not given)	i	1.4
COc1ccc(-c2cc(C(=O)N/N=C(\C)c3cccnc3)c3cc(C)ccc3n2)cc1OC	i	nt
CSc1ccc(NC(=O)NCc2cccnc2)cc1	i	0.26
O=C(COC(=O)Cc1n[nH]c(=O)c2ccccc12)Nc1ccc(Cl)cc1F	i	nt
CCOC(=O)C1CCCN(C(=O)c2cc(Nc3ccc(OC)c(OC)c3)nc3ccccc23)C1 (stereo not given)	i	nt
O=C(CC1SC(=Nc2ccccc2)N(CCc2c[nH]c3ccccc23)C1=O)Nc1ccccc1F (stereo not given)	-6.7*	-6.7
CCc1cccc(C)c1NC(=O)CN(C)S(=O)(=O)c1ccc(-c2ccc(=O)[nH]n2)s1	i	0.05
SMILES	KCNQ2 block	KCNQ2 pot
CCN(CC)CCN1C(=O)C2C(C(=O)Nc3cccc(C)c3)C3C=CC2(O3)C1C(=O)NC1CCCC(C)C1C (stereo not given)	i	0.01
Cn1nc(C(F)(F)F)c(/C=N/OC(=O)c2ccccc2)c1Sc1ccc(Cl)cc1	-5.7*	-5.7
O=C(Nc1ccccc1F)Nc1cc(S(=O)(=O)N2CCOCC2)ccc1N1CCCC1	i	0.12
Cc1nonc1NC(=O)CSc1nnnn1-c1ccccc1	i	nt
O=C(NCCc1ccc(Cl)cc1)c1cc(-c2ccccn2)nc2ccccc12	-6.5*	-6.5
CN1CCN(CC(=O)Nc2c(C#N)cnn2-c2ccccc2)CC1	i	0.06
Cc1cccc(OCC(=O)Nc2ccccc2N2CCCCC2)c1	i	nt
Cc1ccc(C(=O)Nc2cc(C(F)(F)F)ccc2N2CCCCC2)cc1[N+](=O)[O-]	-7.2*	-7.2
O=C(NCc1ccc2c(c1)OCO2)C1CCN(S(=O)(=O)c2ccc(Br)s2)CC1	i	17*
Brc1csc(C=Nc2ccc3c(c2)OCCOCCOCCOCCO3)c1	i	0.47
Cc1ccc(C)c(N2CCN(S(=O)(=O)c3c(C)[nH]c(C)c3C(=O)N3CCCCC3)CC2)c1	-6.7*	-6.7
Cc1ccn2c(NC(=O)C(C)(C)Oc3ccc(Cl)cc3)c(-c3cccs3)nc2c1	-6.4*	-6.4
COc1ccc(Cc2nc3ccc(C(=O)NCC4COCCO4)cc3o2)cc1OC (stereo not given)	i	nt
CCn1c(CNc2ccc(C)cc2)nnc1SCC(=O)NCc1ccccc1	i	nt
CCn1c(CN2CCN(c3ccc(Cl)cc3)CC2)nc2ccccc21	-5.6*	-5.6
CN(C)CCN(C(=O)c1ccc2c(c1)CCCC2)c1nc2cc3c(cc2s1)OCCO3	-7.8*	-7.8
O=C1C2=C(CCCC2)C(=O)N1c1cccc(OCCBr)c1	i	7.8*
COc1cccc(-c2nn(-c3ccc(C)cc3)cc2C(=O)NCC(c2cccs2)N2CCOCC2)c1 (stereo not given)	-6.9*	-6.9
NC(=O)c1ccc(SCC(=O)OCC(=O)NCc2ccco2)c([N+](=O)[O-])c1	i	nt
Cc1cc(-c2ccccc2)n2ncnc2n1	i	nt
CCc1nnc(NC(=O)CCC(=O)N2CCN(Cc3ccc(F)cc3)CC2)s1	i	1.3
CCOc1ccc(N2C(=O)CC(NC3CCN(C(=O)c4ccc(F)cc4)CC3)C2=O)cc1 (stereo not given)	i	nt
CCN(CC)CCNc1ncnc2c1[nH]c1ccc(OC)cc12	i	1.7
O=C(NN=C(Cc1ccccc1)Cc1ccccc1)c1ccccc1O	i	1.4
C=CCN1C(=O)/C(=C/c2ccc(-c3ccc(F)cc3)o2)SC1=S	i	nt
SMILES	KCNQ2 block	KCNQ2 pot
C=CCOc1cccc(C(=O)N2CCCC(Nc3ccc4c(c3)OCCO4)C2)c1 (stereo not given)	i	nt
Cc1cccc(/N=C/c2nc(-c3ccccc3Br)oc2O)n1	i	nt
Cc1ccc(Cl)cc1NC(=O)CCC(=O)NCc1ccco1	i	0.26
COCCCn1c(SCC(=O)NC(C)(C)C)nnc1-c1cccs1	i	0.45
O=C(NNC1=C(C(=O)C(F)(F)F)CCC1)c1cccc(Cl)c1	i	4.8
Cc1ccccc1CSCc1nc2ccccc2[nH]1	i	nt
CCc1ccccc1Nc1cc(C(=O)NCc2ccccn2)c2ccccc2n1	-5.9*	-5.9
CCn1c(C)c(C)c2cc(C(=O)NCCCN3CCCCC3C)ccc21 (stereo not given)	i	nt
O=C(NCCCN1CCCC1=O)c1cc(-c2ccc3c(c2)OCO3)nc2ccccc12	i	nt
COc1ccc2nc(N3C(=O)CNC3=S)sc2c1	i	0.42
C/C(=N\Nc1nc(C)c(C)s1)c1ccc([N+](=O)[O-])cc1	i	5.4*
c1ccc(Nc2scc(-c3ccccc3)[n+]2Cc2ccco2)cc1	-6.4*	-6.4
CCOC(=O)Cn1c(S(=O)(=O)Cc2ccc(Cl)cc2)nc(-c2ccccc2)c1-c1ccccc1	-6.5*	-6.5
CC(C)CCNC(=O)c1ccc(CSCc2cccc(F)c2)o1	i	nt
COC(=O)Cn1c(=O)c2c(nc(Br)n2Cc2ccccc2Cl)n(C)c1=O	-5.8*	-5.8
CC(=O)Nc1ccc(NCN2C(=O)[C@@H]3[C@H]4CC[C@H](C4)[C@@H]3C2=O)cc1	i	0.06
COCCn1ccc2c(OCC(=O)NCCc3ccccc3)cccc2c1=O	i	1.7
CNCc1c(C)nn(-c2ccccc2)c1C	i	10*
O=C(Oc1cccnc1)c1ccco1	i	nt
CC(=O)N1CCN(C2=Nc3cccc4cccc2c34)CC1	i	nt
